# EphB4 ephrin blk – EphB4-ephrin-B2 interaction antagonists, primary screen, biochemical, TNYL-RAW peptide probe, fluorescence polarization; AID 720, 2007; 97,000 compounds, 0.15% hits; inhibition, % at 7 µM; EphB4 LBD / TNYL-RAW-Alexa532 peptide;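 active = inhibition above the screen-wide mean inhibition plus 3 SD, cut at about 15% in these data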;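 note: 0% = DMSO wells and 100% = excess unlabeled TNYL-RAW peptide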
# CYP2C9 act – human CYP2C9 activators, primary screen, biochemical, luminescence | Cytochrome P450 2C9 (Homo sapiens), P11712 | recombinant CYP2C9, luciferin-H conversion; active compounds read high; factor 1 = untreated enzyme, 0 = blocked | activation factor at 5 µM | 96,000 compounds, 1.4% hits | AID 1024, 2008;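 active = activation factor of 2 or more for CYP2C9 at a 5 µM dose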;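 note: 0 = sulfaphenazole-blocked wells and 1 = vehicle-only wells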
# Target sequence (P11712 whole entry, looked up): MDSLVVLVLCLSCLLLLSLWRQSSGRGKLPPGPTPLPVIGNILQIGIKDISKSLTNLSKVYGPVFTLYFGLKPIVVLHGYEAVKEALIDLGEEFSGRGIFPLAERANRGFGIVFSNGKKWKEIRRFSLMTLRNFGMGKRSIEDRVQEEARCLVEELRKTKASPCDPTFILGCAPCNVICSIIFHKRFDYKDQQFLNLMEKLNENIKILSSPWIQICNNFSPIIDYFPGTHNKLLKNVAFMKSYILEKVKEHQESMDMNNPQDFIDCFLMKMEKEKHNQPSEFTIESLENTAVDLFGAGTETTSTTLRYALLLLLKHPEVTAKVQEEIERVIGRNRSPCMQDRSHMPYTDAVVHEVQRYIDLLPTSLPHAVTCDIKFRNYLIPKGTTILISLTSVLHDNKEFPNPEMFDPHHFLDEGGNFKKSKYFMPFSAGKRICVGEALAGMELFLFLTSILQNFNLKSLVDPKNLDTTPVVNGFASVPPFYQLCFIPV
# CYP2C9 inhib – blockers of cytochrome P450 2C9 activity – biochemical, luminescence, ADME assay, primary screen; P11712; CYP2C9 Supersomes, luciferin-H conversion; inhibition, % at 5 µM; 96,000 compounds, 20% hits;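 active = blocking of liver enzyme CYP2C9 beyond about 50% at 5 µM, limit read from the data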
# CYP2C19 act – human CYP2C19 activators, primary screen, biochemical, luminescence; recombinant CYP2C19, luciferin-H EGE luminescence; active compounds read high; 0 = fully inhibited enzyme, 1 = untreated enzyme; 96,000 tested, under 10 active; AID 1025, 2008; activation factor at 5 µM;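 active = activation factor of at least 2 at 5 µM in the primary screen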;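 note: 0 = wells with 2.5 mM tranylcypromine and 1 = vehicle-only wells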
# CYP2C19 inh – blockers of cytochrome P450 2C19 activity – biochemical, luminescence, ADME assay, primary screen; CYP2C19 Supersomes, luciferin-H EGE luminescence, 30 min; inhibition, % at 5 µM; 96,000 compounds, 21% hits; AID 778, 2007;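 active = CYP2C19 inhibition above a set limit at 5 µM in the primary screen, cut at about 50% in these data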;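 note: plate controls were negative control wells for no effect and 2.5 mM tranylcypromine positive control for full effect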
# * = called active by the depositor; . = not tested or not shown. Only some compounds are listed: those with a hit (about 27% of all), similar ones and a draw of the others.
SMILES,EphB4 ephrin blk,CYP2C9 act,CYP2C9 inhib,CYP2C19 act,CYP2C19 inh
CCn1nnnc1SCC(=O)Nc1ccc2c(c1)OCO2,3,.,.,.,.
CCOC(=O)C(CC)n1nc(C)n2c(cc3sccc32)c1=O (stereo unspecified),.,0.5,50,0.7,31
CCc1ccc2c(c1)CCCN2C(=O)c1ccccc1C(=O)O,0,0.7,33,0.5,49
CC1CCN(C(=S)c2ccc3c(c2)OCO3)CC1,3,0.7,27,0,99*
COc1ccccc1NC(=O)C1=C(C)NC(=O)NC1c1cccc(OC)c1OC (stereo unspecified),4,1.1,-13,1,-1
COc1cc(=O)[nH]c(SCc2c(F)c(F)c(F)c(F)c2F)n1,5,0.5,50*,0.7,27
CCN(C(=O)c1ccnc(C(C)(C)C)c1)c1ccccc1,6,0.6,45,0.4,61*
C1CCC(Nc2nnnn2C2CCCCC2)CC1,-4,1.1,-8,1,4
O=C(C[n+]1ccc(C(=O)N/N=C/c2ccc(Br)cc2)cc1)c1ccccc1,6,0.7,34,0.3,74*
COc1cc2[nH]c(=O)n(CCCCCC(=O)NCCCN3CCOCC3)c(=O)c2cc1OC,.,0.9,8,1,-3
COc1ccc(CSCC(=O)N/N=C/c2ccc(OCC(=O)N3CCCCC3)cc2)cc1,0,0.9,13,0.6,42
CC(c1nnc(SCC(=O)c2c(N)n(C)c(=O)n(C)c2=O)n1-c1ccc(Cl)cc1)N(C)C (stereo unspecified),-4,1,1,1,-3
Nc1nonc1-c1nc2ccccc2n1Cc1ccc(F)cc1Cl,2,0.9,12,0.8,25
CCOc1ccccc1Nc1ncnc2c1cnn2-c1ccccc1,.,1.6,-56,0.6,45
CCC(=O)N1CCNC(=O)C1CC(=O)Nc1ccc(C)c(Cl)c1 (stereo unspecified),2,1.1,-11,1.1,-6
O=C1CSC(c2cn(-c3ccccc3)nc2-c2ccc3c(c2)OCCO3)N1CCN1CCOCC1 (stereo unspecified),-10,0.2,78*,0.2,81*
CCCCNC(=O)CSc1nc2ccccc2c(=O)n1C1CCCC1,0,0.4,56*,0.7,26
CC(Sc1nc(N2CCOCC2)c2c(c1C#N)CC(C)(C)OC2)C(=O)Nc1ccccc1 (stereo unspecified),6,.,.,.,.
Cc1cc(C)nc(SCNC(=O)c2ccc(Cl)cc2)n1,0,1.6,-63,0.1,91*
Cc1ccc2oc(=O)n(CCOc3ccccc3Cl)c2c1,0,1.1,-8,1.1,-5
CC(C)N1CC2=C(OC(N)=C(C#N)C2c2cccnc2)/C(=C/c2cccnc2)C1 (stereo unspecified),.,0.8,23,0.7,34
CCOC(=O)Cn1cc(C(=O)c2ccco2)c2ccccc21,-4,0.2,84*,0.2,81*
CC(OC(=O)c1cccs1)C(=O)NCC1CCCO1 (stereo unspecified),.,1.1,-7,0.5,51*
CCC(C)(C)n1nnnc1C(c1cc2ccc(OC)cc2[nH]c1=O)N1CCc2ccccc2C1 (stereo unspecified),-3,0.3,73*,0.8,18
COc1ccc(S(=O)(=O)N2CCC(C)CC2)cc1Br,-10,2.9*,-194,0.3,71*
O=C(Cc1ccc(S(=O)(=O)N2CCCC2)s1)Nc1nc2c(s1)CCCC2,-3,0.7,30,0.8,23
C=CCNC(=O)CC(=O)N/N=C/c1ccccc1F,1,0.1,89*,0.8,25
Cc1cccc2cc(CN(Cc3ccco3)C(=O)N3CCCC3)c(=O)[nH]c12,.,1,1,1,-2
COc1cc(C)nc(Nc2nc(C)c(C(C)=O)s2)n1,-3,0.7,31,0.7,29
CCOC(=O)N1CCN(C(=O)CSc2nc3c(cnn3-c3ccccc3)c(=O)[nH]2)CC1,3,0.3,67*,0.8,22
